Screens from PubChem BioAssay.
IL1B NFkB pot: enhancers of NFkB p65 translocation in HUVEC – imaging, IL-1B stimulus, high-content imaging, primary screen | activation, % at 2 µM | 94,000 tested, 0.3% active | HUVEC IL-1B NFkB p65 nuclear translocation imaging;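 active = activation above 40%, about the mean plus 3 SD, also judged a hit on visual image review; inconclusive = activation above 40% but not a hit on visual review; inactive = activation not above 40% and no visual hit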;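 also: percent activation is computed from the nuclear over cytoplasmic p65 intensity ratio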
HUVEC tox TNFa: cytotoxicity in TNFa-stimulated HUVEC, primary screen, cytotoxicity control for VCAM1 expression modulator project, imaging, Hoechst nuclei count | HUVEC TNFalpha-stimulated, Hoechst cell count | cell count reduction, % at 2 µM | 93,000 tested, 0.17% active;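 active = cell count reduction exceeding the screen mean by over 5 SD, scaled to untreated wells per plate, cut at about 78% in these data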;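 also: cells counted after 24 h of TNF alpha exposure following the 1 h pretreatment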
VCAM1 TNFa inh: inhibitors of TNFa-induced VCAM1 expression, primary screen, imaging, HUVEC, TNFa stimulus, immunofluorescence; HUVEC TNFa-induced VCAM-1 immunofluorescence, high-content imaging; inhibition, % at 2 µM; 95,000 tested, 0.48% active; AID 802, 2007;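 active = inhibition above the batch mean plus 3 SD, with images confirmed as a hit by eye, cut at about 37% in these data; inconclusive = inhibition above that limit but hit not confirmed in images; inactive = inhibition not above that limit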;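 also: 0% = TNF-stimulated DMSO wells and 100% = unstimulated control wells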
E-sel TNF inh: E-selectin induction blockers in HUVEC – imaging, immunofluorescence, high content, primary screen; HUVEC TNFa-induced E-selectin immunofluorescence; inhibition, % at 2 µM; 120,000 tested, 0.71% active; AID 1246, 2008;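 active = inhibition above the batch mean plus 3 SD, and confirmed as a hit on visual image review, cut at about 43% in these data; inconclusive = passes the inhibition cutoff but fails visual image review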;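 also: 0% = TNF-stimulated DMSO wells and 100% = unstimulated control wells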
NFkB transloc inh: inhibitors of IL-1B driven NFkB p65 nuclear import, primary screen, imaging, HUVEC, IL-1B stimulus, high-content imaging. HUVEC IL-1B NFkB p65 nuclear translocation imaging. inhibition, % at 2 µM. 94,000 tested, 0.43% active;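 active = inhibition above about 30% together with a positive call from visual inspection of the well image, limit read from the data; inconclusive = inhibition above a set limit but visual check negative; inactive = inhibition not above a set limit, visual check negative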;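 also: nuclear over cytoplasmic p65 intensity ratio measured by imaging; 0% = IL-1B stimulated DMSO wells and 100% = unstimulated DMSO wells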
HUVEC tox IL1B: cytotoxicity in IL-1B stimulated HUVEC, primary screen, cytotoxicity control for IL-1B NFkB translocation project, imaging, Hoechst nuclear count, IL-1B stimulus; HUVEC cell count loss; cell count reduction, % at 2 µM; 94,000 tested, 0.41% active; AID 845, 2007;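 active = cell count reduction more than 3 SD above the screen-wide mean, cut at about 70% in these data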;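 also: normalized per plate to untreated control cells as the no-loss baseline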
Numbers without * were called inactive; ? = inconclusive; . = not tested or not shown. Most compounds without a hit are left out; they make up all but 1.7% or so of the library.

SMILES	IL1B NFkB pot	HUVEC tox TNFa	VCAM1 TNFa inh	E-sel TNF inh	NFkB transloc inh	HUVEC tox IL1B
O=C(NCCN1CCOCC1)c1ccc(-c2ccccc2)cc1	9	-22	2	-27	-9	4
NC(=O)Nc1ccccc1C(=O)N1CCC(O)(c2ccc(Cl)cc2)CC1	.	.	.	6	.	.
COCCCNC(=S)N1CCN(c2ccc([N+](=O)[O-])cc2)CC1	.	.	.	65*	.	.
O=C(Nc1ccccc1)N1CCOCC1	-13	-5	-6	-28	13	-15
CCn1c(NCc2cccs2)nc2ccccc21	-7	-10	9	-7	7	87*
CCOc1ccc(CN(C)CCc2ccccn2)cc1	.	.	.	17	.	.
COC(=O)C1=C(C)N(C)C(=O)NC1c1ccccc1 (stereo unspecified)	47*	-26	0	29	-47	-4
COc1ccc(C(=O)CSc2nnc(COc3ccc(C#N)cc3)n2-c2ccccc2)cc1	20	-17	-5	.	-20	-8
CCNC(=O)CCn1nc(-c2ccc(Cl)cc2)c2ccccc2c1=O	1	96*	84*	.	-1	16
COc1ccccc1N(C)S(=O)(=O)c1ccc(C(=O)Nc2nc(C)cs2)cc1	.	.	.	13	.	.
Cc1[nH]n(-c2ccccc2)c(=O)c1/C=N\NC(=O)C1COc2ccccc2O1 (stereo unspecified)	.	.	.	-5	.	.
Cc1cc(C(=O)NCc2ccc(S(N)(=O)=O)cc2)c(C)o1	-12	-12	-3	-7	12	-26
COc1ccc(-c2cc(C(F)(F)F)nc(S(=O)(=O)CCC(=O)N3CCOCC3)n2)cc1	-6	20	98*	12	6	6
CCCCCCCOC(=O)C1=C(C)Nc2ncnn2C1c1cccs1 (stereo unspecified)	41*	-9	0	3	-41	1
CCC(C)NC(=O)c1nc2c(nnn2Cc2ccccc2Cl)c(=O)[nH]1 (stereo unspecified)	.	.	.	-15	.	.
CN(c1ccc(C(=O)NCCc2ccccc2)cc1)S(C)(=O)=O	-23	8	-6	-12	23	-28
Cc1ccc(-c2cc(C(=O)NCc3ccco3)no2)cc1	13	-19	-6	-8	-13	-3
COc1ccccc1-n1cnc2cc(NCc3cccs3)ccc21	-17	52	82*	-9	17	11
CCCCOCCCNC(=O)CCCOc1ccccc1	17	-1	16	6	-17	93*
CC1(C)Cc2c(oc3ncn4ncnc4c23)CO1	2	97*	?	.	-2	7
CCC(CC)C(=O)c1c[nH]c(C(=O)NCCCN2CCOCC2)c1	-8	-10	-25	86*	8	-16
CCC(C)[C@@H](NC(=O)OC(C)(C)C)c1nnc(S(=O)(=O)Cc2cccc(C)c2)o1 (stereo partly specified)	-2	-9	42*	.	2	-24
C/C(=N/NC(=O)c1cccs1)c1ccc(NC(=O)COc2ccc(Cl)cc2)cc1	-9	7	1	0	9	-4
CCOC(=O)C1CCN(C(=S)Nc2ccc(CC)cc2)CC1	.	.	.	-6	.	.
O=C(NC(=S)N(Cc1ccccc1)c1ccccn1)C1CCCCC1	.	.	.	-11	.	.
SMILES	IL1B NFkB pot	HUVEC tox TNFa	VCAM1 TNFa inh	E-sel TNF inh	NFkB transloc inh	HUVEC tox IL1B
O=C(c1ccc(Cl)cc1)N1CCCOC1	-1	75	100*	-15	1	-6
COCCCNCCCOc1ccc(C(C)(C)c2ccccc2)cc1	.	.	.	-29	.	.
COc1ccccc1NC(=O)CSc1nnc(-c2ccc(NC(C)=O)cc2)n1C	24	-11	-8	67*	-24	8
Cc1ccc(C(=O)N[C@H](C(=O)Nc2cc(Cl)cc(Cl)c2)C(C)C)cc1	.	.	.	6	.	.
COc1ccc(CCNC(=O)C2CCN(S(=O)(=O)c3cnc[nH]3)CC2)cc1OC	.	.	.	-23	.	.
CN1CCN(C(=O)c2cn(C)c3ccc(S(=O)(=O)N(C)C4CCCCC4)cc3c2=O)CC1	-6	-11	-1	.	6	-31
COc1cc(C2C(C#N)=C(N)Oc3cc(N(C)C)ccc32)cc2c1OCO2 (stereo unspecified)	-27	68	97*	.	27	57
COc1cccc(OC)c1C(=O)Nc1cccc(C(C)=O)c1	3	6	-10	-14	-3	-3
COc1ccc(NC(=O)COC(=O)c2c3c(nc4ccccc24)CCCC3)cc1Cl	6	-6	-29	0	-6	-9
CSC(=O)CC(=O)NC(=O)c1ccccc1	-2	-2	0	-8	2	89*
CC(C)(C)C(=O)NNC(=O)CCCOc1ccc(Cl)cc1Cl	3	12	-2	-53	-3	-50
Cn1cnc2c(N3CCCCC3)nccc21	4	-11	10	6	-4	93*
CN(CC(=O)Nc1ccc(Cl)cc1)c1ccc(S(=O)(=O)N2CCCCC2)cc1[N+](=O)[O-]	.	.	.	62*	.	.
Cc1[nH][nH]c(=O)c1C(c1ccc(-c2ccc(Cl)c(Cl)c2)o1)c1c(C)[nH][nH]c1=O	42*	-16	1	11	-42	-124
CCS(=O)(=O)N1CCCC(C(=O)NCc2cccc(OC)c2)C1 (stereo unspecified)	8	11	27	53*	-8	-47
Cc1ccc(NC2=NCC(=O)N2Cc2ccc3c(c2)OCO3)cc1	.	.	.	-31	.	.
Fc1ccc(CSc2ccc3nnc(-c4cccnc4)n3n2)cc1	.	.	.	7	.	.
CC(NC(=O)COC(=O)CCNC(=O)c1ccco1)C12CC3CC(CC(C3)C1)C2 (stereo unspecified)	63*	-13	3	.	-63	-44
O=C(Cc1cccs1)NCc1ccncc1	-3	-2	-1	64*	3	0
N#Cc1nc(-c2ccco2)oc1N1CCOCC1	-16	-31	40*	.	16	-77
COc1ccc(C2=NNC(c3cccs3)=Nc3ccc(OC)cc32)cc1	14	-18	9	74*	-14	11
O=C(CCSCCc1ccccn1)Nc1ccc(Br)cc1F	.	.	.	-12	.	.
CC1(C)Cc2c(cnn2-c2ccccc2)-c2c1c1ccccc1n2CC(O)CCl (stereo unspecified)	-13	-9	14	-1	13	91*
